Experimental data published in PubChem BioAssay (NCI).
This is part of a sample that, as a whole, favours compounds with a hit. Of some 79,000 tested, about 15% had one in any assay. Values without a mark were called inactive. Active and inactive are the calls of the source. Rule as the data show it: active = growth inhibition above about 70%; inactive = the rest. *1 amine or outer side, *2 acyl side, *3 side chain or, on linkers, in order; H or OH if unused. Where a SMILES comes first, the peptide text is derived from it. Bridges are numbered along the chain shown (N, C = ends). [ ]: non-standard residue; d: D form. The star is where a group is joined. ξ: configuration not given here. Fmoc = O=C(OCC1c2ccccc2-c2ccccc21)*; X9 = O=C(C(CCCCNO[*:3])N[*:1])[*:2]; ξW = NC(Cc1c[nH]c2ccccc12)C(=O)O; ξP = O=C(O)C1CCCN1

Columns and labels:
[1] = NCI Yeast Anticancer Drug Screen. Data for the rad50 strain (AID 155);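 also: 0% = growth of vehicle-only cultures of the same strain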; details: S. cerevisiae rad50 strain growth inhibition; at 50.0 µM; active compounds read high
In short: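 Cells are treated with compound, grown, and their growth is then scored against vehicle-only cultures of the same repair-deficient yeast strain.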

[2] = NCI Yeast Anticancer Drug Screen. Data for the mec2-1 strain (AID 157); details: S. cerevisiae mec2-1 strain, at 50.0 µM, active compounds read high
In short: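 Strain: mec2-1 (DNA repair/cell cycle alteration). Compound exposure, then growth measured; inhibition expressed relative to vehicle.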

[3] = NCI Yeast Anticancer Drug Screen. Data for the sgs1 mgt1 strain (AID 161);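 also: 0% = growth of cultures given vehicle only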; details: S. cerevisiae sgs1 mgt1 strain, at 50.0 µM, active compounds read high
In short: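 Inhibition of yeast growth, normalised to vehicle-treated controls, is reported for a strain bearing genetic alterations in DNA damage repair.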

[4] = NCI Yeast Anticancer Drug Screen. Data for the cln2 rad14 strain (AID 165);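 also: 0% = growth equal to vehicle treated cultures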; details: S. cerevisiae cln2 rad14 strain, at 50.0 µM, active compounds read high
In short: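 Compounds are applied to the cln2 rad14 yeast strain, and growth is then compared with that of vehicle-treated cultures to give inhibition.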

[5] = NCI Yeast Anticancer Drug Screen. Data for the bub3 strain (AID 167); details: S. cerevisiae bub3 mutant strain, at 50.0 µM, active compounds read high
In short: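 Part of a panel of yeast mutants defective in DNA damage repair or cell cycle regulation. Each strain is grown with compound, and inhibition is calculated relative to solvent-treated cultures.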

[6] = NCI Yeast Anticancer Drug Screen. Data for the mlh1 rad18 strain (AID 175); details: S. cerevisiae mlh1 rad18 strain growth inhibition; at 50.0 µM; active compounds read high
In short: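 Read-out is yeast growth inhibition, calculated against vehicle-only controls. The compound was applied to a strain engineered with DNA damage repair alterations.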

| SMILES | growth inhibition [1] | growth inhibition [2] | growth inhibition [3] | growth inhibition [4] | growth inhibition [5] | growth inhibition [6] |
| --- | --- | --- | --- | --- | --- | --- |
| COC(=O)CNc1cccc([N+](=O)[O-])c1 | -3.45% | 5.15% | -3.65% | -14.7% | -11.3% | -19.2% |
| CN1CCc2sccc2C(c2ccccc2)O1 (stereo unspecified) | 0.75% | 16.1% | -3.8% | 0.65% | 17.2% | -3.4% |
| O=C(O)C1(CC(CCCN2CCCCC2)c2ccccc2)CCCC1 (stereo unspecified) | -40% | -9.65% | -4.1% | 6.4% | -15.4% | -36.3% |
| CC(=O)NC1=C(Sc2ccc(Cl)cc2)C(=O)c2ccccc2C1=O | 56.2% | 15.8% | 18.3% | -56.4% | 19.9% | 33.2% |
| Cc1cc([NH-])c([NH-])cc1C.[Cl][Pt+2][Cl] | -2.85% | -6.4% | -0.15% | -0.3% | -6.4% | -25.9% |
| COc1ccc2c(c1)OCC1=C2Oc2ccccc2C1 | 98.2% (active) | 99.3% (active) | 99.1% (active) | 98.6% (active) | 97.9% (active) | 98.8% (active) |
| O=C(CCCC(=O)N/N=C/c1cccc([N+](=O)[O-])c1)N/N=C\c1cccc([N+](=O)[O-])c1 | 26.6% | 21.9% | 5.1% | 26.8% | 2.45% | 26.1% |
| Cn1nnc2c(C(N)=S)ncn2c1=O | 30.1% | 11% | 10.7% | 19.6% | 17.9% | 22% |
| CC(C)(C)COc1ccc2c(c1)C1=NC2=NC2=NC(=NC3=NC(=NC4=NC(=N1)c1ccc(OCC(C)(C)C)cc14)c1ccc(OCC(C)(C)C)cc13)c1ccc(OCC(C)(C)C)cc12 | 12.8% | 1.1% | -10.1% | -14.6% | -5.45% | 18.4% |
| OCC1OC(OC2CC3C(OC4OC(CO)C(O)C(O)C4O)CC(O)CC3OC2c2ccc(O)cc2)C(O)C(O)C1O (stereo unspecified) | 18.1% | 16.2% | 21% | 14.5% | 11.8% | 16.1% |
| O=C1CCCc2cc3c(cc21)CC1(Cc2ccccc2C1)C3 | -12.2% | -27.8% | 9.4% | -6.4% | 36.9% | -14.7% |
| CCN(CC)c1ccccc1S(=O)(=O)O | -5.45% | -5.3% | 2.9% | -42.9% | -6.85% | -6.35% |
| NNC(=O)c1ccc(Cl)cc1Nc1ccccc1 | 24.9% | 47% | 59% | 16.7% | -17.2% | 89% (active) |
| COC(=O)C(=O)c1c(C(=O)OC)nc2nnc(N)n2c1-c1ccc(Cl)c(Cl)c1 | 1.7% | -2.8% | -4.9% | -29.9% | 16.1% | -7.55% |
| C1=CC(c2ccccc2)C(c2ccccc2)C(c2ccccc2)=C1 (stereo unspecified) | -16.6% | 2.05% | 8.8% | -13.2% | -4.95% | -22.6% |
| C(=C\c1ccccn1)/c1ccc(/C=C/c2ccccn2)cc1 | -31.2% | 18.6% | 8.3% | -26.8% | 3.25% | 13.7% |
| CCO/C=C1/N=C(c2ccc(OC)c(OC)c2)OC1=O | -6.3% | 5.6% | 18.6% | -67.8% | -7.2% | 12.2% |
| Nc1ncc([N+](=O)[O-])c(N)n1 | 2.75% | 5.45% | 7.75% | 0.7% | -13.8% | 15.9% |
| O=C(O)CC(O)(c1ccccc1C(=O)O)c1cccc2ccccc12 (stereo unspecified) | -2.95% | -4.05% | 18.4% | 25.2% | -3.15% | 22.3% |
| CCNS(=O)(=O)c1cc(C(=O)O)cc(C(=O)O)c1 | 6.9% | -7.6% | -4.95% | -28.9% | -5.55% | 0.15% |
| CC(C)(C)C(=O)C(C#N)C(=O)C(C)(C)C | 8.75% | -19.9% | -7.45% | 16.1% | -19.9% | -14.2% |

| SMILES | growth inhibition [1] | growth inhibition [2] | growth inhibition [3] | growth inhibition [4] | growth inhibition [5] | growth inhibition [6] |
| --- | --- | --- | --- | --- | --- | --- |
| Cc1cc(N(CCC#N)CCC#N)ccc1N=Nc1ccccc1[N+](=O)[O-] | -44.7% | -38.1% | -13.3% | 12.8% | -32% | -24.1% |
| O=CC(NC(=O)N(CCF)N=O)C(O)C(O)C(O)CO (stereo unspecified) | -15% | -4.05% | 2.5% | -15.6% | 1.3% | -44.4% |
| CC(=O)OCC(=O)COC(C)=O | -4.95% | -6.35% | -8.4% | 8.5% | -2.2% | -8.55% |
| CC1(C)C=Cc2c(ccc(C(=O)Cc3ccccc3)c2O)O1 | 24.1% | 17.4% | 26.4% | -8.1% | 16% | 23.1% |
| CCOC(=O)C(C(=O)OCC)=C1c2ccccc2Oc2ccccc21 | 39.1% | 8% | 14.7% | -17.6% | 33.5% | 46% |
| COC(=O)C1CCC(=O)CC1 | -1% | -0.35% | -9.9% | -19.9% | 2.4% | -3.15% |
| CCCc1oc(C)cc1CC | 0.45% | -22.4% | 0.2% | -1.95% | -15.9% | -10.2% |
| COc1ccc(/C=C/c2onc3c(=O)n(C)nc(-c4ccccc4)c23)cc1 | -22.4% | -25.1% | -9.2% | -11.4% | -2.55% | -26.2% |
| COc1cc(C(O)C(=O)c2cnc3cc([N+](=O)[O-])ccc3n2)ccc1O (stereo unspecified) | 24.8% | 11.3% | -10.8% | 2.15% | -19% | -1.95% |
| Oc1cc2cc(-c3ccccc3)[nH]c2c2ccccc12 | -11.1% | -5.25% | -1.3% | 18.8% | -2.1% | 1.3% |
| CC(OC1CC(=O)CC2C(=O)C=CC(=O)C12)c1ccccc1 (stereo unspecified) | 25.1% | 21.8% | 26.3% | 20.6% | 28.4% | 26.3% |
| CC1CC(C)(C)OC(c2ccc(Cl)cc2)O1 (stereo unspecified) | 9.35% | -5.85% | -9.6% | -52.5% | -12.4% | -9.1% |
| Cc1ccc2c(c1)C(O)(CC(=O)c1ccccc1)C(=O)N2 (stereo unspecified) | 35.4% | 0.55% | 7% | -47.9% | -6.6% | 1.35% |
| Nc1ccccc1/C(O)=C1/CCOC1=O | 0.6% | -23.6% | 2.15% | 1.5% | 15.3% | -3.2% |
| O=C(NN=C1CCCCC1)NN=C1CCCCC1 | -40.2% | -10.8% | -29.2% | -2.4% | -6.55% | -0.4% |
| CCOc1ccc(NC(=O)CCCCCCCCC(=O)Nc2ccc(OCC)cc2)cc1 | 6.8% | 3.2% | -11.8% | -1.9% | -4.8% | 19.8% |
| O=C1c2ccccc2C2CC1c1ccccc12 (stereo unspecified) | 6.35% | -1.6% | -1.7% | -7.7% | -16.4% | -5.4% |
| O=c1c2ccccc2[nH]c2ccc(O)cc12 | 1.45% | -7.95% | 4.8% | -3.25% | 3.2% | 16.4% |
| CC(C)(C)c1ccc(/C=N/NC(=O)c2cccnc2)cc1 | 0.55% | 8.45% | 4.15% | 14.3% | 11.3% | 9.45% |
| NC(=O)CNC(=O)C1CCCN1C(=O)C1CCCCNOC(=O)CC[C@@H](NC(=O)OCC2c3ccccc3-c3ccccc32)C(=O)NC(Cc2c[nH]c3ccccc23)C(=O)N1 (stereo partly specified) (Fmoc-[dE][ξW][X9][ξP]G-NH2; ester 1-3) | -10.2% | -15.8% | -6.55% | 24.1% | -16.2% | -19.6% |
